Screening data: PubChem, University of Kansas High Throughput Screening Laboratory
Rows were chosen to be rich in hits. Some 3.6% of all compounds tested hit in one or more screens of this group.
mHTT CaM bind: disrupts binding of mutant huntingtin to calmodulin; P42858; AlphaScreen His-mHTT/GST-CaM binding, luminescence; inhibition, % at 15 µM; 3.6% of 190,000 active;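 also: 0% = both proteins with DMSO and 100% = one protein alone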
Target sequence (P42858 whole entry, looked up, stated change not applied): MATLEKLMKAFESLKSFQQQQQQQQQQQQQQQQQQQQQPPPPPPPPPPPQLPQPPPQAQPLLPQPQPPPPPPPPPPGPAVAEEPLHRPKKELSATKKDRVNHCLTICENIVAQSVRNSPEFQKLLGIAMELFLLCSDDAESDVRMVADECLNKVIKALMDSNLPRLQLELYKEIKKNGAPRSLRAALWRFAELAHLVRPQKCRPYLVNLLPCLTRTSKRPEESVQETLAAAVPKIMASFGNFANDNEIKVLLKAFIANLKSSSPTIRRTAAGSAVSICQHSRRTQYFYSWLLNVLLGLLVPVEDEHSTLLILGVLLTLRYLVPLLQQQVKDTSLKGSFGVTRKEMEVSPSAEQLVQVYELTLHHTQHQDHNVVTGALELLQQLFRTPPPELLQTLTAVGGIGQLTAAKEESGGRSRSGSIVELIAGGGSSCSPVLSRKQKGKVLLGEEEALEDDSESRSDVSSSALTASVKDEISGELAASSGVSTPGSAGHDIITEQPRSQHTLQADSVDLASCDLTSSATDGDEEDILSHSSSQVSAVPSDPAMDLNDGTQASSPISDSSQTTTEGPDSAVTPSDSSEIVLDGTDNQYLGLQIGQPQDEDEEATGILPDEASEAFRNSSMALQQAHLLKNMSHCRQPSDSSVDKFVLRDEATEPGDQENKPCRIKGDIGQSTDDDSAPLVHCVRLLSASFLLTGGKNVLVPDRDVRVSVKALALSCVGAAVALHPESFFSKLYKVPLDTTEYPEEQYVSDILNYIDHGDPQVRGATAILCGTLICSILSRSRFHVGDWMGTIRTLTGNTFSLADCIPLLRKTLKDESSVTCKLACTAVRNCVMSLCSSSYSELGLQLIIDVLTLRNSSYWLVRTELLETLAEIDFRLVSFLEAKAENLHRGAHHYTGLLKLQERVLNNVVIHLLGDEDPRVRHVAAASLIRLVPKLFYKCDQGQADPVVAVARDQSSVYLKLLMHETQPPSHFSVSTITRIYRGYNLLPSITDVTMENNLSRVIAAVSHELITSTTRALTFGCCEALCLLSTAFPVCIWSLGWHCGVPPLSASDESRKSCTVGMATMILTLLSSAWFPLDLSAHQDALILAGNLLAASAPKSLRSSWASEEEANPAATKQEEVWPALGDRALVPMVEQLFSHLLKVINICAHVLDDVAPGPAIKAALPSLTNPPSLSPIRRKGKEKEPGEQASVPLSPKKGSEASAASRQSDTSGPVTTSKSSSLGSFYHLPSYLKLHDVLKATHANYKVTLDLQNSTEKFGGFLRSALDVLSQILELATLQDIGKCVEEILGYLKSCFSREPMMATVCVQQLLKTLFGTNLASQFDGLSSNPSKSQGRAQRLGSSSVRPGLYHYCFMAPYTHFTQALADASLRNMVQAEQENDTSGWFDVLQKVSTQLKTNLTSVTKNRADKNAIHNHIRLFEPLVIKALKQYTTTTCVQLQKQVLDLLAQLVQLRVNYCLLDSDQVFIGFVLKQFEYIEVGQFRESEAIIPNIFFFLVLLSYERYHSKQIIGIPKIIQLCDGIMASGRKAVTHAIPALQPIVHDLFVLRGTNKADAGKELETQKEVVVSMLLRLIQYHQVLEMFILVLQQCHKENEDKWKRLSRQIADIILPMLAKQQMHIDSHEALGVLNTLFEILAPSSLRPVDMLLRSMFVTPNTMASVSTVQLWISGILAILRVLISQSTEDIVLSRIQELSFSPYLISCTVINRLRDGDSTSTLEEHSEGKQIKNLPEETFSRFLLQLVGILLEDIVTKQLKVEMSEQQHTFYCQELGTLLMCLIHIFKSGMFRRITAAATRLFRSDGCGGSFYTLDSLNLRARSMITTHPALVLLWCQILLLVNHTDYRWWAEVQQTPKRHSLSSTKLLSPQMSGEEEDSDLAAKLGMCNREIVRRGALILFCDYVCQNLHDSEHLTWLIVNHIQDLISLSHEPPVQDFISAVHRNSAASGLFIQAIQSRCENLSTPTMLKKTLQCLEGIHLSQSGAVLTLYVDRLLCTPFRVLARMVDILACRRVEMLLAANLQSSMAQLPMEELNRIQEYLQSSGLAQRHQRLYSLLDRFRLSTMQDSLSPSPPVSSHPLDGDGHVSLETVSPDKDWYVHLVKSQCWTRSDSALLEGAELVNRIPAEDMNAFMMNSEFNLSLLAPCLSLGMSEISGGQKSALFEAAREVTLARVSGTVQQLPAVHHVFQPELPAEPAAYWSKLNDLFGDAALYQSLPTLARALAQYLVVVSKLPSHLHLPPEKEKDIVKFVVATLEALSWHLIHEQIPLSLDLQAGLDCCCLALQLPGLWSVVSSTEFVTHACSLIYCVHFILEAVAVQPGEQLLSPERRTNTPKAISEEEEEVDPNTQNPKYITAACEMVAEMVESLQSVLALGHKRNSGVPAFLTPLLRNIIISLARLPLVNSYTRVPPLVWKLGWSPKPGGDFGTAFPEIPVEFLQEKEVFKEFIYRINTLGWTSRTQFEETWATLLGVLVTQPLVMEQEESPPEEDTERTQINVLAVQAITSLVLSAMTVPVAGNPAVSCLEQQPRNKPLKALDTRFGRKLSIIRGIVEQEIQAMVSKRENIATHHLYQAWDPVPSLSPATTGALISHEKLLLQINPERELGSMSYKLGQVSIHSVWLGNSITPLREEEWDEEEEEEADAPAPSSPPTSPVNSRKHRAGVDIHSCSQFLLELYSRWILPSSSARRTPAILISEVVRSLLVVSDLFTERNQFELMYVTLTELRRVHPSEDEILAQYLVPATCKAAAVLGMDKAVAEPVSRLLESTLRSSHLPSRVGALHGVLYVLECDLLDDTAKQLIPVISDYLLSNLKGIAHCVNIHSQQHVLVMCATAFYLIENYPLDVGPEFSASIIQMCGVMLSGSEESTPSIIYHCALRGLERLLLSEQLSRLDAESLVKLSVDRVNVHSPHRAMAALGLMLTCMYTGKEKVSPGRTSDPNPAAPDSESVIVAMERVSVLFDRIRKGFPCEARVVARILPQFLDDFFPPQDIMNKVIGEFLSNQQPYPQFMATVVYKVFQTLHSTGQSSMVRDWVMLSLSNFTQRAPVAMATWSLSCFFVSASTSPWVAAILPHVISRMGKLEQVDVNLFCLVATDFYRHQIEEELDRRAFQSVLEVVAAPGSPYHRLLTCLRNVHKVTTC
Pf apPOL inh: Pf-apPOL DNA polymerase inhibition; AID 1794808; Recombinant Pf-apPOL, molecular beacon fluorescence, 1.5 h; inhibition, % at 10 µM; 0.25% of 210,000 active
Active calls of the source: *; i = inactive; nt = no result given; + = active, no number. Rule as the data show it: active = inhibition above about 50%; inactive = the rest.

SMILES	mHTT CaM bind	Pf apPOL inh
O=C1NC(c2ccccc2[N+](=O)[O-])Nc2sc3c(c21)CCCC3 (stereo not given)	58.0*	0.1
CC(C)CC(=O)NC(c1ccccc1)c1ccc2cccnc2c1O (stereo not given)	100.0*	10.1
O=C(COc1ccc([N+](=O)[O-])cc1)Nc1ccc(S(=O)(=O)Nc2nccs2)cc1	7.0	-3.6
O=C(O)c1cncc(-c2ccccc2)c1	nt	79.9*
CCC(CO)NCC(O)Cn1c2ccccc2c2ccccc21 (stereo not given)	-3.0	-3.1
O=C1/C(=C/c2cc([N+](=O)[O-])cc(Br)c2O)Sc2ccccc21	89.0*	-6.9
CC(=O)N1CC=C2C(C#N)=C(N)C(C#N)(C#N)C(c3cccc(Cl)c3)C2C1 (stereo not given)	20.0	-7.5
Cc1ccc(C2=NN3C(C2)c2ccccc2OC3c2ccccc2)o1 (stereo not given)	30.0	-8.3
CC1CCN(CCCNC(=O)c2cccc(-c3nc(-c4ccccc4)no3)c2)CC1	6.2	-3.9
CCc1ccc(C(=O)N2CCC3(C2)C(=O)Nc2ccccc23)cc1 (stereo not given)	42.5	-5.3
O=C(Nc1nc2n(n1)C(c1ccccc1)C=C(c1ccccc1)N2)c1ccccc1 (stereo not given)	59.0*	0.3
COc1ccc(/C=C2\SC(=O)N(CC(=O)Nc3ccc(S(N)(=O)=O)cc3)C2=O)cc1OC	13.0	2.5
Cc1ccsc1CCNS(=O)(=O)c1ccc2[nH]c3c(c2c1)CCCCC3	96.2*	-1.9
COc1cc(/C=C2/NC(=O)N(Cc3ccc(Br)cc3)C2=O)cc(OC)c1O	55.0*	-5.0
CC1(O)NC(C(C#N)C#N)=C(C#N)C(c2ccc(F)cc2)C1[n+]1ccccc1 (stereo not given)	0.0	-2.2
O=C(c1nn2c(c1Cl)NC(c1cccs1)CC2C(F)(F)F)N1CCCC1 (stereo not given)	12.0	-5.7
COC(=O)c1ccc(NCc2cccs2)cc1	-10.9	-3.3
CSc1ccc(CNC(=O)C2CCN(c3cncnc3NC(C)=O)CC2)cc1	-4.7	0.4
Cn1ccc2c(N3CCOCC3)cc3c(c21)C1CCC3C1 (stereo not given)	21.6	1.7
Cc1cc2c(cc1C)N[C@]1(C[C@H]3CCCC(=O)N4CC[C@@H](C1)[C@@H]34)C(=Nc1ccccc1C)N2	22.0	-1.2
CC1(C)C(C=C(Cl)Cl)C1C(=O)Nc1ccc(S(N)(=O)=O)cc1 (stereo not given)	2.0	-3.0
Cc1cc2c(c(=O)o1)C(c1cccs1)C(C#N)=C(N)O2 (stereo not given)	-3.0	nt
CCC[C@H]1[C@@H](NS(C)(=O)=O)CC[C@@]23CCCN2C(=O)CCC[C@@H]13	-13.4	-5.0
O=C(Cc1ccccc1)Nc1ccc(S(=O)(=O)N2CCCC2)cc1	0.9	-8.3
COc1ccc(OC)c(NC(=O)c2c(NCc3cccs3)sc3c2CCC(C)C3)c1 (stereo not given)	66.0*	-17.1
SMILES	mHTT CaM bind	Pf apPOL inh
CN1C(=CC=Cc2cc[n+](CCO)c3ccccc23)Sc2ccccc21	95.2*	78.0*
Cc1ccc(Cl)c2c1C(=O)c1ccccc1C2=O	49.0	0.5
COC(=O)c1cccc(NC(=O)C2CCN(c3cc(N4CCCCC4)ncn3)CC2)c1	8.9	-2.7
CCOc1ccc(CN2CCc3nc(Nc4ccc5c(c4)OCO5)ncc3C2)cc1OCC	3.1	-1.8
COc1ccc(C2CC(c3cccc(C)c3)n3nc(N)nc3N2)cc1 (stereo not given)	-0.5	-0.8
CC(Cn1nc(-c2cccs2)ccc1=O)C(=O)NCCc1ccc(S(N)(=O)=O)cc1 (stereo not given)	-16.6	-10.5
CC1CN(C(=O)C(C)(C)C)CC1c1nc(-c2ccncc2)no1 (stereo not given)	7.3	2.7
CCc1cc(C(=O)COc2ccc(F)cc2)c(O)cc1O	-0.6	-3.6
COCCn1cc2c3c(cccc31)CN(C(=O)Nc1cc(Cl)ccc1C)CC2	11.0	-0.3
O=C1c2ccc3ccccc3c2-c2cccc3cccc1c23	nt	23.3
O=C1[C@H](Cc2ccccc2)NC/C=C\C[C@@H](c2ccc(Cl)cc2)N1Cc1ccc(Cl)cc1	99.0*	0.7
CC(=O)NCc1csc(C2CCN(C(=O)COc3cccc(C)c3)CC2)n1	6.5	-5.4
Cc1ccc(C(=O)N2N=C(c3ccc(Cl)cc3)CC2(O)C(F)(F)F)cc1 (stereo not given)	35.0	-4.3
CCOc1ccc(Nc2nc(-c3ccc(OC)c(F)c3)cs2)cc1	32.0	-4.0
Cc1cc(C)cc(OCC(=O)N2N=C(c3ccc(Cl)cc3)CC2(O)C(F)(F)F)c1 (stereo not given)	90.0*	-1.0
Cc1ccnc(NC(c2ccncc2)c2ccc3cccnc3c2O)c1 (stereo not given)	100.0*	4.9
Nc1ccc(-c2nc3ccc(Oc4ccc5nc(-c6ccc(N)cc6)[nH]c5c4)cc3[nH]2)cc1	84.0*	-3.2
O=[N+]([O-])c1cccc(C2Nc3c(cccc3[N+](=O)[O-])C3C=CCC32)c1 (stereo not given)	72.0*	-5.6
CC1=NN(c2ccccc2)C(=O)/C1=C/c1ccc(Cl)cc1	53.0*	5.6
COc1cccc(C2Oc3c(OC)cccc3C3CC(c4cccs4)=NN32)c1 (stereo not given)	42.0	-16.6
CCCC(=O)NC(c1ccccc1OC)c1ccc2cccnc2c1O (stereo not given)	99.0*	6.8
COc1ccc(N=c2oc3c(C)ncc(CO)c3cc2C(=O)Nc2ccccc2)c(OC)c1	8.0	2.8
COc1ccc(Br)cc1C1Nc2ccc(F)cc2C2C=CCC21 (stereo not given)	73.0*	-1.8
O=C(c1c[nH]c2ccccc12)N1CCC2(CC1)NC(=O)N(Cc1ccc(Cl)cc1)C2=O	89.7*	0.8
COc1ccccc1NC(=O)N1CCc2c(c(COCc3cccc(F)c3)nn2C)C1	20.4	-2.7
SMILES	mHTT CaM bind	Pf apPOL inh
CC1=CC(=O)C=C(C)C1=NOC(=O)c1ccccc1Br	90.0*	-20.4
CC(C)c1cc(C2CCCN2Cc2cc(Cl)ccc2O)on1 (stereo not given)	-30.4	4.1
CCOc1ccccc1C=C1Oc2c(ccc(O)c2CN2CCN(C)CC2)C1=O	23.5	-6.5
COc1ccc2nc(NC(=O)c3ccccc3Br)sc2c1	1.7	-1.1
COc1ccc(C(=O)Nc2c3c(nn2-c2ccc(F)cc2)CS(=O)(=O)C3)cc1	-1.0	1.0
Cn1ccc2c(-c3cccc4ccccc34)cc3c(c21)C1CCC3C1 (stereo not given)	1.2	-1.8
Cc1ccc(CNC(=O)c2ccc(-c3ccc(F)cc3)nc2)cc1	-7.3	-2.4
Cc1ccc(-n2cc3c(c2-c2ccccc2)c(=O)n(C)c(=O)n3C)cc1	22.0	5.3
COc1ccccc1NC(=O)c1c(NCc2sccc2C)sc2c1CCC2	56.0*	-19.9
CC(C)(C)c1ccc(-c2cc(N)c(C(N)=O)s2)cc1	nt	-172.8
Cc1nonc1C1=CC(C)(c2nonc2C)C(C#N)(C#N)C(N)=C1C#N (stereo not given)	8.0	9.2
O=C(CSc1nn2c(SCC(=O)c3cccs3)nnc2s1)c1cccs1	17.0	4.8
COc1cc2c(cc1OC)C(COc1ccc(F)cc1)N(C(=O)c1cccc(F)c1)CC2 (stereo not given)	76.0*	-1.4
CC(C)CCNc1ccc(-c2nc(-c3ccc(F)cc3)no2)cn1	-3.1	1.2
CS(=O)(=O)N1CCN(C(=O)c2cc(-c3ccco3)[nH]n2)CC1	-8.9	-0.1
CSc1ccccc1NC(=O)C(c1ccccc1)c1ccccc1	-26.4	-6.8
CCN1CCn2c3c(c4cc(Cl)ccc42)CCCC31 (stereo not given)	20.7	-5.3
CCC(=O)N1CCCC(c2ccnc(Nc3ccc(C)cc3)n2)C1 (stereo not given)	56.4*	-12.2
Cc1ccc(NC(=O)c2ccc([N+](=O)[O-])cc2Cl)cc1Cl	29.9	-5.3
